The whole screen tested about 290,000 compounds, of which about 490 (0.17%) were called active. This is one part of a sample in which actives are shown more often than they occur. Unmarked numbers belong to inactive results. No stated cut-off is given here; in the data, active means inhibition above about 37%; inactive means the rest.
Assay: DNA intercalator displacement agents – biochemical, FID fluorescence, artefact control for HCV NS3 helicase inhibitor project, primary screen (AID 1845);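 further: 0% = vehicle and 100% = reference compound; higher means more ethidium bromide displaced from hairpin DNA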
Conditions: DNA fluorescent intercalator displacement, at 7.9 µM, active compounds read high

| Structure (SMILES) | inhibition |
| --- | --- |
| Cc1nc2ccc(N3CCN(C)CC3)cc2nc1C | 7.94% |
| Cn1c(C(=O)N2CCC(C(=O)N3CCC4(CC3)OCCO4)CC2)cc2sccc21 | -30.4% |
| Cn1c(O)c(C(=Nc2ccc(F)cc2)c2ccccc2)c(=O)n(C)c1=O | 1.2% |
| O=C(Cc1ccc(Cl)cc1)NCCN1CCN(C(=O)Cc2ccc(Cl)cc2)CC1 | -26% |
| c1ccc(C2NCc3ccccc3-n3cccc32)cc1 (stereo not given) | 9.21% |
| CCOC(=O)C1(Cc2ccc(Cl)cc2)CCN(C(C)CCn2cccn2)CC1 (stereo not given) | 37.1% (active) |
| CCOC(=O)C1(CCc2ccccc2)CCN(Cc2ccco2)CC1 | 5.09% |
| O=C(C1CC(=O)N(C2CCCC2)C1)N1CCC2(CC1)OCCO2 (stereo not given) | -1.99% |
| COc1cccc(-c2nc3ccc(N4CCN(C)CC4)cc3[nH]2)c1 | 40.7% (active) |
| CN1CCN(c2cc(N3CCNCC3)ccc2[N+](=O)[O-])CC1 | 14.7% |

Reference: PubChem BioAssay AID1845 (The Scripps Research Institute Molecular Screening Center, 2009)
